The nature of test [1]: antimalarial activity against Dd2 strain (AID 2302;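 active = growth inhibition above 50% at the single 2 µM test dose, taken to imply half-maximal potency below 2 µM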;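 also: 0% = DMSO untreated growth and 100% = chloroquine plus artemisinin killed control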). To be noted: P. falciparum Dd2 in RBCs, LDH growth readout, 72 h; at 2 µM; stronger effect = higher value.
A short description of test [2]: human hepatoma cell viability loss – ATP luminescence, cytotoxicity control for P. falciparum antimalarial project, primary screen (AID 2303;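 active = inhibition above 50%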;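 also: 0% = DMSO wells and 100% = digitonin-killed cells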). To be noted: HepG2 viability, 24-48 h, at 10 µM, stronger effect = higher value.
The target of test [3] is L-lactate dehydrogenase (Plasmodium falciparum (isolate CDC / Honduras)) (UniProt Q27743). Description: PfLDH activity inhibition – cell lysate, 3D7 strain, counter-screen for P. falciparum growth inhibition project (AID 2304).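 Also: 0% = vehicle and 100% = reference inhibitor.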 To be noted: P. falciparum 3D7 crude extract, LDH APAD/NBT absorbance; at 2 µM; stronger effect = higher value. On the technique in general: The purpose of a counterscreen is to sort out artefacts and off-target activity.
Sequence of L-lactate dehydrogenase (Plasmodium falciparum (isolate CDC / Honduras)) (Q27743 whole entry, looked up): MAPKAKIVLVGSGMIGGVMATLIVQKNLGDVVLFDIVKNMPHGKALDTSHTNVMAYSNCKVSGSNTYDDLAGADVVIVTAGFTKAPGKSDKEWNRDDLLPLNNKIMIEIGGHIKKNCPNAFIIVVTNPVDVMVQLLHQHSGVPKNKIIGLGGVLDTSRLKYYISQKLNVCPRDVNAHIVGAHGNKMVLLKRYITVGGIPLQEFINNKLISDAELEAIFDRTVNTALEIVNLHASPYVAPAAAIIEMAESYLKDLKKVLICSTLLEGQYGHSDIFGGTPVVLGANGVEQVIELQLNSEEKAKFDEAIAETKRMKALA

A short description of test [4]: inhibition of 3D7 malaria parasite growth – strain 3D7 (AID 2306).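 Also: 0% = DMSO wells and 100% = chloroquine plus artemisinin control wells.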 To be noted: P. falciparum 3D7 erythrocytic growth, LDH absorbance, 72 h; at 2 µM; stronger effect = higher value.
The target in test [5] is Calcium-dependent protein kinase 1 (Plasmodium falciparum (isolate 3D7)) (UniProt P62344). Nature of the test: PfCDPK1 kinase inhibitors, biochemical, TCAMS library (AID 1159585; cut-off not given, nearly all actives have IC50 up to about 0.98 µM;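 also: inhibitors leave more ATP so luminescence rises with inhibition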). To be noted: recombinant PfCDPK1, Kinase-Glo ATP depletion luminescence. Background: Kinase-Glo measures the ATP left after a reaction by luminescence.
Sequence of Calcium-dependent protein kinase 1 (Plasmodium falciparum (isolate 3D7)) (P62344 whole entry, looked up): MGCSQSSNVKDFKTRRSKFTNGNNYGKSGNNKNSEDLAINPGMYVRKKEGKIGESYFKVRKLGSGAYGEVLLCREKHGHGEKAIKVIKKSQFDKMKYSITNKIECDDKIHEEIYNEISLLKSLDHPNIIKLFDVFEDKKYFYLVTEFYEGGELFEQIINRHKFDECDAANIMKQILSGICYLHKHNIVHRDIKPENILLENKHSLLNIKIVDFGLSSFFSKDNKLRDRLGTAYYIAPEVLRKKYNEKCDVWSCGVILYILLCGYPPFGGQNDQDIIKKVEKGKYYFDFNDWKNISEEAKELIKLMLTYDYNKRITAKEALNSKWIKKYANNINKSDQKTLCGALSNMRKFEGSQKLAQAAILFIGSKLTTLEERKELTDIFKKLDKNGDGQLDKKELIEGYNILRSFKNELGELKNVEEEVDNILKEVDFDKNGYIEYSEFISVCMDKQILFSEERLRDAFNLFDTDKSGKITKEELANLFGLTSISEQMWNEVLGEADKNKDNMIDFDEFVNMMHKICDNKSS
Test [6] deals with Plasmodium falciparum protein kinase 6 (PK6, PF3D7_1337100) (UniProt Q8IDW1). Description: PfPK6 kinase inhibitors, biochemical, TCAMS library (AID 1159586). To be noted: recombinant PfPK6, Kinase-Glo ATP depletion luminescence.
Sequence of Plasmodium falciparum protein kinase 6 (PK6, PF3D7_1337100) (Q8IDW1 1-305): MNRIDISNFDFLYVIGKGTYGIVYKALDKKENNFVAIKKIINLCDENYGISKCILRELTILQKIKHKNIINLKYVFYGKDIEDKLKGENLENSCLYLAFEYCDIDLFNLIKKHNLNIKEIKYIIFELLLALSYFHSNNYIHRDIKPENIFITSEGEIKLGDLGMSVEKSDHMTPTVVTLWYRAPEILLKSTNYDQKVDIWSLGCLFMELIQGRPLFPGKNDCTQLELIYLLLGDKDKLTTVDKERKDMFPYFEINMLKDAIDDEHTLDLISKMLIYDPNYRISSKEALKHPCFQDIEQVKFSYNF
Test [7] has as its target Protein kinase 7 (PK7), Plasmodium falciparum 3D7 (PF3D7_0213400) (UniProt Q7YTF7). Nature of the test: inhibition of Plasmodium PK7 catalytic activity – biochemical, TCAMS antimalarial set, Kinase-Glo luminescence (AID 1159587). To be noted: recombinant PfPK7, Kinase-Glo ATP depletion luminescence.
The target in test [8] is Calcium-dependent protein kinase 4 (Plasmodium falciparum (isolate 3D7)) (UniProt Q8IBS5). Nature of the test: PfCDPK4 kinase inhibitors, biochemical, TCAMS library (AID 1159588; cut-off not given, nearly all actives have IC50 up to about 0.91 µM). To be noted: recombinant PfCDPK4, Kinase-Glo ATP depletion luminescence.
Sequence of Calcium-dependent protein kinase 4 (Plasmodium falciparum (isolate 3D7)) (Q8IBS5 whole entry, looked up): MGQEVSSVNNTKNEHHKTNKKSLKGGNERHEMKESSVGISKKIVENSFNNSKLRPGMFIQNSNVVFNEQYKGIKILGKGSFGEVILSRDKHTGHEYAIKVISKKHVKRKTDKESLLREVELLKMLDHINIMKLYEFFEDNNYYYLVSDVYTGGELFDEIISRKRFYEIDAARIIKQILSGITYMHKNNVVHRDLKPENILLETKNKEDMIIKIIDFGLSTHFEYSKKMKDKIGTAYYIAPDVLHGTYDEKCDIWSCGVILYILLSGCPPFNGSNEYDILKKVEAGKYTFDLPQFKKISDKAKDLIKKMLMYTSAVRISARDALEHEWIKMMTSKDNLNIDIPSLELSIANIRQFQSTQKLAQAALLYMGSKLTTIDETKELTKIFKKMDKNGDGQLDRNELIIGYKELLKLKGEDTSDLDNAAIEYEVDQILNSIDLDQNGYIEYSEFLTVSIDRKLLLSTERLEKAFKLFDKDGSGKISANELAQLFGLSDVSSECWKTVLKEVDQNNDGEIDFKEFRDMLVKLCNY

SMILES strings stand for the structures. Unmarked numbers belong to inactive results. For some of these results: Measured potencies and affinities stand elsewhere. Active and inactive are the calls of the source. Unless noted, no rule for the calls is given here.

Sequence of Protein kinase 7 (PK7), Plasmodium falciparum 3D7 (PF3D7_0213400) (Q7YTF7 1-343): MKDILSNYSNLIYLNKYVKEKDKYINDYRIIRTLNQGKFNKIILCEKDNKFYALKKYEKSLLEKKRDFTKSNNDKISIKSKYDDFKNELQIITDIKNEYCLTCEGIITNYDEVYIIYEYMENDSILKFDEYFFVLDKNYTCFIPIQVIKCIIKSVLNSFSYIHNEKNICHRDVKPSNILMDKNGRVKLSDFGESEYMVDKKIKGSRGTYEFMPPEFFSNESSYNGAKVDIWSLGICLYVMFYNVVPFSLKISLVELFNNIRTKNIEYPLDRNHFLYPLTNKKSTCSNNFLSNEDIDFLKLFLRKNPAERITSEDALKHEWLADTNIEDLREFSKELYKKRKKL

As a reminder, the inhibition is the drop in the measured response relative to a control, in per cent. As for `CCCCCCCN1CC[C@@H](CCCc2ccnc3ccc(OC)cc23)[C@@H](CNC)C1`, the growth inhibition in test [1] is 95% (active); in test [4], 101% (active). Further, the inhibition in test [2] was 25%; in test [3] it was -2%. In addition, the outcome in test [5], in test [6], in test [7] and in test [8] was inactive.

Regarding `NC(=O)c1ccc(NCC(=O)Nc2cccc(-c3cccc(-c4nc5ccc(F)cc5[nH]4)c3)c2)cc1`, the results for the growth inhibition in test [1] and in test [4] were 32% and 97% (active), respectively. Further, the inhibition in test [2] was 15%; in test [3], -3%. Further, the outcome in test [5], in test [6], in test [7] and in test [8] was inactive.

Consider `Fc1ccc2nc(-c3ccc(-c4ccc(CNCCN5CCNCC5)cc4)s3)[nH]c2c1`, for which the growth inhibition in test [1] was 2%; in test [4], 96% (active). The inhibition is 24% in test [2] and -1% in test [3]. Moreover, the outcome in test [5], in test [6], in test [7] and in test [8] was inactive.

Turning to `O=C(/C=C/c1ccc(Cl)c(Cl)c1)NCCCCCN1CCC(NC(=O)NC2CCCCC2)CC1`, the results for the growth inhibition in test [1] and in test [4] were 44% and 96% (active), respectively. In addition, the inhibition in test [2] is 22%; in test [3] it was -1%. For the same compound, the result in test [5], in test [6], in test [7] and in test [8] was inactive.

`N#Cc1ccc(C(=O)Nc2ccc(-c3cccc(CN4CCCC4)c3)cc2)cc1`: the growth inhibition in test [1] is 1%; in test [4], 89% (active). Besides, the inhibition was 17% in test [2] and -1% in test [3]. Also, the result in test [5], in test [6], in test [7] and in test [8] was inactive.

`CNCCNCc1ccc(-c2ccc(-c3nc4ccc(C(F)(F)F)cc4[nH]3)cc2)cc1`: the growth inhibition is 92% (active) in test [1] and 99% (active) in test [4]. Moreover, the inhibition in test [2] is 28%; in test [3], 1%. Further, the outcome in test [5], in test [6], in test [7] and in test [8] was inactive.

In the case of `CC(C)c1ccc(NC(=O)c2ccc(CN3CCCN(CC4CCCCC4)CC3)cc2)cc1`, the growth inhibition in test [1] is 34%; in test [4] it was 90% (active). Further, the inhibition in test [2] was 50% (active); in test [3], 6%. Further, the result in test [5], in test [6], in test [7] and in test [8] was inactive.

Consider `Cc1cccc(C(=O)Nc2ccnc(N(C)CCCN(C)Cc3cccc(C#N)c3)c2)c1`, for which the growth inhibition is 12% in test [1] and 92% (active) in test [4]. The inhibition in test [2] was 1%; in test [3], -2%. Besides, the outcome in test [5], in test [6], in test [7] and in test [8] was inactive.

With `FC(F)(F)c1cccc(CCNc2nccc(NCc3ccccc3Cl)n2)c1`, the growth inhibition in test [1] is 38%; in test [4] it was 89% (active). Moreover, the inhibition in test [2] is 31%; in test [3], 1%. In addition, the result in test [5], in test [6], in test [7] and in test [8] was inactive.

Regarding `Cc1cc(OCCCN2CCC(NS(=O)(=O)c3ccc(C(F)(F)F)cc3)CC2)c2ccccc2n1`, the growth inhibition in test [1] was 24%; in test [4], 95% (active). The inhibition in test [2] was 12%; in test [3], 1%. In addition, the outcome in test [5], in test [6], in test [7] and in test [8] was inactive.

For the compound `O=C(Nc1ccc(N2CCNCC2)cc1)c1ccn2ncc(-c3cccc(Cl)c3)c2n1`, the growth inhibition in test [1] is 53% (active); in test [4], 96% (active). In addition, the figures for the inhibition in test [2] and in test [3] were 79% (active) and -2%, respectively. Also, the outcome in test [5], in test [6], in test [7] and in test [8] was inactive.

With `Cn1nc(C(=O)N2CCC(c3[nH]ncc3Cc3ccccc3)CC2)c2ccccc2c1=O`, the growth inhibition in test [1] and in test [4] was 95% (active) each time. The values for the inhibition in test [2] and in test [3] were 5% and -2%, respectively. For the same compound, the result in test [5], in test [6], in test [7] and in test [8] was inactive.

For the compound `NC1CCN(CCNCc2cccc(-c3ccc(-c4nc5ccc(C(F)(F)F)cc5[nH]4)cc3)c2)C1` (stereo not given), the growth inhibition in test [1] was 75% (active); in test [4], 98% (active). In addition, the values for the inhibition in test [2] and in test [3] were 19% and 1%, respectively. The outcome in test [5], in test [6], in test [7] and in test [8] was inactive.

On to `O=C(NCc1cccc(F)c1)Nc1cccc(-c2cccc(-c3nc4ccc(C(F)(F)F)cc4[nH]3)c2)c1`, for which the growth inhibition in test [1] is 32%; in test [4], 93% (active). Also, the inhibition in test [2] was 55% (active); in test [3], -7%. For the same compound, the outcome in test [5], in test [6], in test [7] and in test [8] was inactive.

For `FC(F)(F)c1cccc(NC(=S)NN=Cc2ccccn2)c1`, the growth inhibition in test [1] is 99% (active); in test [4], 100% (active). The inhibition in test [2] is 29%; in test [3] it was -7%. Further, the outcome in test [5], in test [6], in test [7] and in test [8] was inactive.

For the compound `COc1ccc(Nc2nccc(-c3cccc(NC(=O)c4cc5cc(F)ccc5[nH]4)c3)n2)cc1`, the growth inhibition in test [1] was 37%; in test [4], 92% (active). In addition, the figures for the inhibition in test [2] and in test [3] were 3% and 5%, respectively. The outcome in test [5], in test [6], in test [7] and in test [8] was inactive.

`O=C(Nc1cccc(-c2ccc(CN3CCCC3)cc2)c1)c1ccc(F)cc1`: the growth inhibition in test [1] is 9%; in test [4], 92% (active). The inhibition in test [2] was 23%; in test [3], 4%. Moreover, the outcome in test [5], in test [6], in test [7] and in test [8] was inactive.

For `Cc1nc2nc(N)nc(N)c2c(C)c1Cc1ccc(O)cc1`, the growth inhibition is 0% in test [1] and 94% (active) in test [4]. Also, the inhibition in test [2] is 64% (active); in test [3], 1%. Also, the outcome in test [5], in test [6], in test [7] and in test [8] was inactive.

Take `N#Cc1ccc2c(c1)CCN(CCC1CCC(NC(=O)Nc3ccncc3)CC1)C2` (stereo not given): the growth inhibition was 3% in test [1] and 85% (active) in test [4]. The results for the inhibition in test [2] and in test [3] were 6% and -4%, respectively. Also, the outcome in test [5], in test [6], in test [7] and in test [8] was inactive.

Take `Cc1cc(OCCCNc2nc(NCCc3ccc(O)cc3)nc(N3CCNCC3)n2)c(Cl)c(C)c1Cl`: the growth inhibition in test [1] is 8%; in test [4], 99% (active). In addition, the inhibition in test [2] is 54% (active); in test [3], 5%. Moreover, the result in test [5], in test [6], in test [7] and in test [8] was inactive.

The record behind these values is PubChem BioAssay.
